# More than one record can exist for a structure, and the calls need not agree. Activity calls are given as the source filed them. The calls were made as follows: active = hit-call score of the fitted dose curve at least 0.9, where 1 is the maximum; inactive = score below 0.9.
# Assay: ATG_NRF2_ARE_CIS: Attagene CIS-FACTORIAL HepG2 Assay for human Nuclear Factor Erythroid 2 Related Factor 2 (NFR2) response to Antioxidant Response Elements (ARE) (AID 2282992)
# Settings: HepG2 Attagene ARE/NRF2 reporter, transcription factor activity; actives raise or lower the signal
# Description: ATG_CIS is a cell-based, multiplexed-readout assay that uses HepG2, a human liver cell line, with measurements taken at 24 hours after chemical dosing in a 24-well plate.ATG_NRF2_ARE_CIS is one of 52 assay component(s) measured or calculated from the ATG_CIS assay. It is designed to make measurements of mRNA induction, a form of inducible reporter, as detected with fluorescence intensity signals by Reverse transcription polymerase chain reaction (RT-PCR) and Capillary electrophoresis technology.Data from the assay component ATG_NRF2_ARE_CIS was analyzed into 1 assay endpoint. This assay endpoint, ATG_NRF2_ARE_CIS, was analyzed with bidirectional fitting relative to DMSO as the negative control and baseline of activity. Using a type of inducible reporter, measures of mRNA for gain or loss-of-signal activity can be used to understand the reporter gene at the transcription factor-level as they relate to the gene NFE2L2. Furthermore, this assay endpoint can be referred to as a primary readout, because this assay has produced multiple assay endpoints where this one serves a reporter gene function. To generalize the intended target to other relatable targets, this assay endpoint is annotated to the dna binding intended target family, where the subfamily is basic leucine zipper.
# Human liver HepG2 cells are transiently transfected with multiple reporter transcription units (MRTUs) in 6-well plates using FuGene 6 reagent (Roche; 3 ml FuGene/1 mg DNA). The MRTU constructs are regulated by a cis-regulating element (promoter). […] A major difference between the CIS and TRANS system is that in CIS activities of endogenous TFs are measured, whereas the TRANS assay evaluates changes in activities of exogenous, chimeric NR-Gal4 proteins. […] At the end of 24 hour incubation, total RNA was isolated using TriZol reagent (Invitrogen). The isolated RNA is then reverse-transcribed using oligo(dT) primer and Mo-MLV reverse transcriptase (Invitrogen) with DNAse I (Ambion) treatment for 30 min. The one-tenth of the produced cDNA was amplified by PCR using Taq DNA polymerase (Invitrogen) and two reporter sequence-specific primers. The PCR products were fluorescently labeled by primer extension with 6-arboxyfluorescein (6-FAM) 5'-labeled reporter sequence-specific primer (2 min at 95 C, 20 s at 68 C and 10 min at 72 C) and these products were digested with 5U of HpaI (New England Biolabs) for 2h at 37 C. The fragments were purified using Qiaquick PCR columns (Qiagen), analyzed on an ABI 3130xL genetic analyzer (Applied Biosystems) with peak positions identified by using a set of X-rhodamine (ROX)-labeled MapMarker1000 molecular weight standards (BioVentures). The raw capillary electrophoresis data was processed using Attagraph software (Attagene).
SMILES,outcome,AC50
O=C1CCCN1,inactive,–
ClC1(Cl)C2(Cl)C3(Cl)C4(Cl)C(Cl)(Cl)C5(Cl)C3(Cl)C1(Cl)C5(Cl)C24Cl (stereo not given),inactive,–
O=C(O)C(F)(F)C(F)(F)C(F)(F)C(F)(F)C(F)(F)C(F)(F)C(F)(F)C(F)(F)C(F)(F)C(F)(F)F,inactive,7.52 µM (active)
COc1cc2c(cc1OC)[C@@]13CCN4CC5=CCO[C@H]6CC(=O)N2[C@H]1[C@H]6[C@H]5C[C@H]43,inactive,–
OCc1ccco1,–,49.6 µM (active)
CC(C)c1cccc(C(C)C)c1O,inactive,–
COc1ccccc1OC,inactive,–
O=S(=O)(c1ccc(Cl)cc1)c1ccc(Cl)cc1,–,10 µM (active)
CCOC(=O)CP(=O)(OCC)OCC,inactive,–
C=C(C)C#N,inactive,–
OCC(O)CCl (stereo not given),inactive,–
O=C/C=C/c1ccccc1,–,30.8 µM (active)
CCOP(OCC)OCC,inactive,–
CCOP(=O)(CN(CCO)CCO)OCC,inactive,–
C1CCC(NC2CCCCC2)CC1,inactive,–
N#CCc1ccc(Cl)cc1,inactive,–
CCc1ccccc1N,inactive,–
C=CC#N,–,119 µM (active)
CC1CN1P(=O)(N1CC1C)N1CC1C (stereo not given),inactive,–
CCC(C)c1cccc(C(C)CC)c1O (stereo not given),–,18 µM (active)

SMILES,outcome,AC50
CC(C#N)CCC#N (stereo not given),inactive,–
ClC(Cl)=C(Cl)C(Cl)=C(Cl)Cl,–,66 µM (active)
CCNc1nc(NC(C)(C)C)nc(SC)n1,inactive,–
CC(C)(c1ccccc1)c1ccc(O)c(C(C)(C)c2ccccc2)c1,–,7.97 µM (active)
Cc1cc(Cl)ccc1O[C@H](C)C(=O)O,inactive,–
BrCCBr,inactive,–
COC(=O)Cc1ccccc1,inactive,–
O=[N+]([O-])c1ccc2c3c(cccc13)CC2,–,6.63 µM (active)
Clc1ccc(C2(Cn3cncn3)CC(Br)CO2)c(Cl)c1 (stereo not given),–,26.9 µM (active)
COP(=O)(OC)O/C(=C\Cl)c1cc(Cl)c(Cl)cc1Cl,–,25.8 µM (active)
C[C@@H](Oc1ccc(Cl)cc1Cl)C(=O)O,inactive,–
CCOP(=S)(OCC)SCCS(=O)(=O)CC,–,19 µM (active)
CCSC(C)CC1CC(=O)C(C(CC)=NOC/C=C/Cl)=C(O)C1 (stereo not given),inactive,–
CC(C)OC(=O)Nc1ccccc1,inactive,–
CN(CCCC(=O)c1cccnc1)N=O,inactive,–
ClCC(Cl)CCl,inactive,–
Clc1ccc(COC(Cn2ccnc2)c2ccc(Cl)cc2Cl)cc1 (stereo not given),–,6.8 µM (active)
CCCCCCCCC(=O)NCc1ccc(O)c(OC)c1,–,38.3 µM (active)
ClC1=C(Cl)[C@]2(Cl)[C@H]3[C@H]([C@H]4C=C[C@H]3C4)[C@@]1(Cl)C2(Cl)Cl,inactive,–
